In PubChem BioAssay AID1259240 (Keith Lab, Institute of Cancer Science, University of …, 2017):
Activity calls are given as the source filed them. Rule as the data show it: active = fold change mostly below about -2 (no sharp cut-off); inactive = mostly above about -1.8.

Experiment: TERT promoter activity modulators, primary screen, cell-based, luciferase reporter, human (AID 1259240)
Settings: A2780 TERT promoter luciferase reporter, 16 h; at 20 µM, fold versus average of vehicle-only wells

Fold change, inactive:
COc1ccc(CCNc2ccc3nnc(C)n3n2)c(OC)c1 -1.29
O=C(c1cnc2ccccc2n1)N1CCn2c(nc3ccccc32)C1 1.4
CCOC(=O)C1CCCN(c2c(N3CCOCC3)c(=O)c2=O)C1 (stereo not drawn) -1.15
CC(C)C(NS(=O)(=O)c1ccc2c(c1)oc(=O)n2C)C(=O)Nc1ccc(F)c(F)c1 (stereo not drawn) -1.83
CC1CCC(NC(=O)Cn2c(=O)c(C(F)(F)F)nc3ccccc32)CC1 (stereo not drawn) -1.07
COc1ccc2oc(=O)c(S(=O)(=O)c3ccc(C(C)C)cc3)cc2c1 1.21
CC1=CSC2=NC(=O)/C(=C\c3coc4ccccc4c3=O)C(=N)N12 -1.1
COc1ccc(-c2cc(N3C(=O)Nc4ccccc4N3O)n[nH]2)cc1OC 1.2
Cc1ccc(-c2n[nH]c3c2C(c2ccccn2)N(c2ccc(C(=O)O)cc2)C3=O)cc1 (stereo not drawn) -1.91
CC(=O)N(C1=C(N(C)C)C(=O)c2ccccc2C1=O)c1cc(C)cc(C)c1 -1.54
CCOC(=O)C1CCN(c2c(N3CCN(CC)CC3)c(=O)c2=O)CC1 1.21
COCCCNc1nc2c(-c3ccccc3)nnn2c2ccccc12 1.02
COCCN1C(=O)c2oc3ccc(F)cc3c(=O)c2C1c1cccc(O)c1 (stereo not drawn) -1.86
COc1ccc(Nc2c(-c3ccc(C)o3)nc3ncccn23)cc1OC -1.44
Cn1c(=O)c2c(SCC(=O)Nc3ccc([N+](=O)[O-])cc3)nc(-c3ccc(F)cc3)nc2n(C)c1=O 1.08
Cc1ccc2nc(NC3=NCN(Cc4ccco4)CN3)nc(C)c2c1 1
CC(CC(=O)Nc1nccs1)CC1=NS(=O)(=O)c2ccccc2N1 (stereo not drawn) -1.22
COCCNC(=O)Cn1cc(/C=C2/C(=O)N(C)c3ccccc32)c2cc(Br)ccc21 -1.01

Fold change, active:
COc1ccc2c(c1)NC(=O)C2(O)C(F)(F)F (stereo not drawn) 2.17
COC(=O)c1ccc(CSc2nc(-c3ccco3)cc(C(F)(F)F)n2)o1 -2.77
O=C(CC1(O)C(=O)Nc2ccc(Br)cc21)c1cccs1 (stereo not drawn) -6.1

outcome, inactive:
Cn1c(SCC(=O)NCc2ccco2)nnc1-c1c[nH]c2ccccc12
O=C1CCCC2=C1C(c1ccccc1Cl)n1nc(-c3ccccc3)nc1N2 (stereo not drawn)
